Measurements published in article PMC7819943, “Rice protein-binding microarrays: a tool to detect cis-acting elements near promoter regions in rice”.
Over roughly 68,000 sequences, “fluorescence intensity (a.u.)” has its median near 9,100; the highest 2% begin near 16,000. Shown is part of a subset that was picked to be rich in the highest values.

molecular target: OsWRKY34 (Oryza sativa, UniProt Q0JBA9 1-250); experiment: protein-binding microarray (RPBM); PBS, 2% BSA, 51.3 ng/ul salmon testes DNA, 50 uM zinc acetate, 200 nM TF, 25 C, 1 h; high values mean tight binding; conditions: protein: recombinant; tags: N-terminal polyhistidine and DsRed monomer fusion (pET32a); label: CyDye5-dUTP incorporated in the synthesized complementary strand; 3' TTTTT single-stranded linker to array surface; dsDNA, one strand shown
Sequence (Q0JBA9 entry or part of it): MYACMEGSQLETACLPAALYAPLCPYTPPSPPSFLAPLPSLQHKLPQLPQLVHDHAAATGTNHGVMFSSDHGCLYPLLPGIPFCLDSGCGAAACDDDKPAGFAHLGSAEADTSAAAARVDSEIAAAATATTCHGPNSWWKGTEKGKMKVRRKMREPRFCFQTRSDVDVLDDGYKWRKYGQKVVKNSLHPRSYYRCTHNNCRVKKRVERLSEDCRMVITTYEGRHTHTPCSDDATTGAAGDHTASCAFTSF
Method in brief: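 In PBS with 2% BSA, salmon testes DNA and 50 µM zinc acetate, 200 nM protein was incubated on a custom Agilent array at 25 °C for 1 h and then washed off. The array had been made double-stranded by primer extension with Cy5-dUTP and blocked with 2% BSA. The proteins were transcription factors fused N-terminally to polyhistidine and DsRed, expressed in E. coli BL21-CodonPlus and purified on Ni–NTA. The binding signal is per-feature fluorescence intensity (arbitrary units) from an Axon 4000B scanner.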

First: CGTGTCTTGTGTGTTTCCTGTCTCGCGAGCCTTCCACATACGGAGTCACCTAGTGCAG
Second: GATTTGGTCTGGTTTGGTTGGAGGTTAGCTCGCCTCTGATCGGAGTCACCTAGTGCAG
The binding signal of the first is lower: 15000 fluorescence intensity (a.u.) for the first, 19400 fluorescence intensity (a.u.) for the second.

Going from “GGTCTGGTTCTTCTTGATGCGAGGCTAGCTGACGTTTTTTCGGAGTCACCTAGTGCAG” to “ACCTTAATTAATTAATCTTGTTTTCTCATGGAGTTGTCATCGGAGTCACCTAGTGCAG”, the binding signal falls from 17200 fluorescence intensity (a.u.) to 10400 fluorescence intensity (a.u.).

Going from “AACGCGTGTATTTCTATGCTTTTGATATTGATCTTGCATCCGGAGTCACCTAGTGCAG” to “GGACATTTGGAACTGATTACTCCTACTACTCTAGTGAAAACGGAGTCACCTAGTGCAG”, the binding signal rises from 8230 fluorescence intensity (a.u.) to 8400 fluorescence intensity (a.u.).

Compared with “GTGCTACCTCCATCCCAATATACTTGTCGTTTTAAGTTTTCGGAGTCACCTAGTGCAG”, “TCTCTTATACTGATTTTTGGGTCCAATCCCTTACCGTTGACGGAGTCACCTAGTGCAG” is lower in binding signal: 11800 fluorescence intensity (a.u.) for the first, 8150 fluorescence intensity (a.u.) for the second.

First: CTTGTTGATGTGGGTGTTTCTTGGTCGATCCTTCTTGTTTCGGAGTCACCTAGTGCAG
Second: CCGTTTCCTTTGCTGGTTGTGTTTTGTGCTTGCATTCATGCGGAGTCACCTAGTGCAG
The binding signal of the first is lower: 8330 fluorescence intensity (a.u.) for the first, 12400 fluorescence intensity (a.u.) for the second.

First: GTTCTCTTTTTTGTTTGTCTTTCCTAGTGCAATATGTTTCCGGAGTCACCTAGTGCAG
Second: TTTGTGTGTCTTGTTTATATGTGCACATATCTTGTCTTGTCGGAGTCACCTAGTGCAG
The binding signal of the first is higher: 10700 fluorescence intensity (a.u.) for the first, 8370 fluorescence intensity (a.u.) for the second.

First: ATTTGTTGTTTCATTTGTATTGTTTTGTGTTGGTTTATGTCGGAGTCACCTAGTGCAG
Second: ACCTTTCCTTTCATCTCTTCCGCTGGTTTTGTGGGATATTCGGAGTCACCTAGTGCAG
The binding signal of the first is lower: 8940 fluorescence intensity (a.u.) for the first, 12800 fluorescence intensity (a.u.) for the second.

First: TGGTGACGATGGTGATGTTCTTGTTGTTGGTTTTTCCTTTCGGAGTCACCTAGTGCAG
Second: TTCCGGCCCGCGTTCTTTTTGAAGTCCAGTTTACGTCCTTCGGAGTCACCTAGTGCAG
The binding signal of the first is lower: 9530 fluorescence intensity (a.u.) for the first, 10800 fluorescence intensity (a.u.) for the second.

Compared with “TATTCCTTTCATTGGGTTTGTGCGGGATGGCTGGTTGGTGCGGAGTCACCTAGTGCAG”, “GGTCTGGTTTTATCGGTTTATATGTGTGTGTTTTTTTTGTCGGAGTCACCTAGTGCAG” is higher in binding signal: 18100 fluorescence intensity (a.u.) for the first, 33500 fluorescence intensity (a.u.) for the second.

Compared with “GATGTTGTTTCCTTTCTTTGGTGGTTTGGTTTGGTTGGGTCGGAGTCACCTAGTGCAG”, “GCCTTTTTTCCTTTGTCTTTTTCCGGCCCGCGTTCTTTTTCGGAGTCACCTAGTGCAG” is lower in binding signal: 29300 fluorescence intensity (a.u.) for the first, 17400 fluorescence intensity (a.u.) for the second.

First: GTTAGGCATGCTGCTTGTTTATTTTTTTTCAAGTTGAGAACGGAGTCACCTAGTGCAG
Second: GCTACTGGTGCCGGCCGCCGTCCTCCTGCTTCCGCCGCCGCGGAGTCACCTAGTGCAG
The binding signal of the first is lower: 8140 fluorescence intensity (a.u.) for the first, 9560 fluorescence intensity (a.u.) for the second.

First: CCCATCATGTGACTTCCATCCTTGTTCCTAGCTGCATGCACGGAGTCACCTAGTGCAG
Second: TCTTCACATGCTATTTTGTGTTATTCTTGCCTATAAATGACGGAGTCACCTAGTGCAG
The binding signal of the first is higher: 9270 fluorescence intensity (a.u.) for the first, 8310 fluorescence intensity (a.u.) for the second.

Compared with “ACATGTAAACTGTGCAATTGATTTTTTTTGTCCACATTTACGGAGTCACCTAGTGCAG”, “AGAGGAGACAGAACCCCTGACTTTATACAGTTTGCAGTTACGGAGTCACCTAGTGCAG” is lower in binding signal: 10400 fluorescence intensity (a.u.) for the first, 8340 fluorescence intensity (a.u.) for the second.

Going from “CGCCGCCGCATCTCCTCCTTCCTCTCTTGGCAACTGTCGGCGGAGTCACCTAGTGCAG” to “TTGAGTTGTGTTCTTGGTTGGGGAGGAGGAGGAGGAGATGCGGAGTCACCTAGTGCAG”, the binding signal rises from 8300 fluorescence intensity (a.u.) to 15100 fluorescence intensity (a.u.).

Going from “GTCTACTATCCTCTTTCATTGTCTTTTTGTTGGTTGGTTTCGGAGTCACCTAGTGCAG” to “GACATATTTTTTTCTCCTCTCTTTTTTCATTTGTTTTTTTCGGAGTCACCTAGTGCAG”, the binding signal falls from 17600 fluorescence intensity (a.u.) to 11600 fluorescence intensity (a.u.).

Going from “GATTCCTTCCTTTTGTTTTTGGGCCGAATTCTCCTTCTTTCGGAGTCACCTAGTGCAG” to “ACATGGGCTGGGCTGGGCTGGGCTCTTCTTCCTTTTTGTTCGGAGTCACCTAGTGCAG”, the binding signal rises from 13000 fluorescence intensity (a.u.) to 21900 fluorescence intensity (a.u.).

First: TTCCTTCTTCCTTCTTTTTTTCTCTCTTCTCCTTTTTTTTCGGAGTCACCTAGTGCAG
Second: TTTTTGTTTCTATTGGAGGTTGTCATGTTTATCTACCTTTCGGAGTCACCTAGTGCAG
The binding signal of the first is higher: 10300 fluorescence intensity (a.u.) for the first, 9650 fluorescence intensity (a.u.) for the second.

First: AGTTTGTGTGTGTAGGAAAGTTTTGATGTGATGAAAAAGTCGGAGTCACCTAGTGCAG
Second: GTAGGAAAGTTTGTTTGTGTGTGTAGAAAAGTTTTGATGTCGGAGTCACCTAGTGCAG
The binding signal of the first is lower: 8680 fluorescence intensity (a.u.) for the first, 21000 fluorescence intensity (a.u.) for the second.

Compared with “TTGTAAGTTTGTGTGTAGGAAAGTTTTGATGTGAGGAAAACGGAGTCACCTAGTGCAG”, “GGCGGGGTTGGGGCGGCAGGCGGCTGTGAGGTTCTTGATTCGGAGTCACCTAGTGCAG” is higher in binding signal: 9150 fluorescence intensity (a.u.) for the first, 16100 fluorescence intensity (a.u.) for the second.

Compared with “TCCTTGGGCTTTTTTTCTTGTTCGGGGTTGAGAGGCAATGCGGAGTCACCTAGTGCAG”, “ACACACACTTTACAGGTTTACAGCCCAACTTATCCGTGCACGGAGTCACCTAGTGCAG” is lower in binding signal: 18700 fluorescence intensity (a.u.) for the first, 9890 fluorescence intensity (a.u.) for the second.

First: ATTTCTTTCCATCCATAATTACTAGGCTGCATTGCCTCTTCGGAGTCACCTAGTGCAG
Second: CTCGTACTAGGGTGTCATGCTGTTGGTTCCGGTGAATCTTCGGAGTCACCTAGTGCAG
The binding signal of the first is higher: 8720 fluorescence intensity (a.u.) for the first, 8270 fluorescence intensity (a.u.) for the second.
